Assay [1] can be described thus: binders of probe aFSTL3 on microarray, primary screen, stem cell growth factor project, biochemical, small-molecule microarray, fluorescence 635/667 (AID 1064).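 Note: measures binding of the biotinylated anti-FSTL3 antibody to printed compounds.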 The conditions noted are these: higher = more signal.
A short description of assay [2]: binders from COS7 lysate, DM2A8 probe, primary screen, torsin A project, cell lysate, small-molecule microarray, fluorescence 635/667 (AID 1065). The note with it: higher = more signal, COS7 lysate expressing mutant human TOR1A.
Assay [3] can be described thus: binders of probe aFGF2 on microarray, primary screen, stem cell growth factor project, biochemical, small-molecule microarray, fluorescence 635/667 (AID 1067).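 Note: measures binding of biotinylated aFGF2 protein to printed compounds on slides; z-score merges feature fluorescence and signal-to-noise across triplicate slides.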 The note with it: higher = more signal.
Assay [4] in a line: binders of probe aFGF10 on microarray, primary screen, stem cell growth factor project, biochemical, small-molecule microarray, fluorescence 635/667 (AID 1071).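 Note: score merges 667 nm spot intensity and signal to noise from triplicate slides.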 The note with it: higher = more signal.
The target in assay [5] is Neurogenic locus notch homolog protein 2 (Homo sapiens) (UniProt Q04721). The assay can be described thus: Notch2 binders on small-molecule microarrays, primary screen, biochemical, small-molecule microarray, 635 nm fluorescence, stem cell growth factors (AID 1073). The note with it: Notch2 binding, higher = more signal.
In assay [6] the target is Pro-neuregulin-1, membrane-bound isoform (Homo sapiens) (UniProt Q02297). The assay can be described thus: NRG1 binders on small-molecule microarrays, primary screen, psychiatric disease protein project, biochemical, small-molecule microarray, fluorescence 635/667 (AID 1075).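 Note: score combines 667 nm spot fluorescence with signal to noise.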 The note with it: NRG1 binding, 635 nm fluorescence, higher = more signal.
Assay [7] concerns Neuregulin-1 EGF-like domain. The assay can be described thus: binders of neuregulin-1 EGF-like domain, primary screen, biochemical, small-molecule microarray, 635 nm fluorescence (AID 1081).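 Note: binding of the protein to compounds printed on small-molecule microarray slides.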 The note with it: small-molecule microarray binding, higher = more signal.
Assay [8] in a line: FRG1 promoter luciferase signal modulators, primary screen, FRG1 inhibition for FSHD, cell-based, C2C12 myotubes, firefly/Renilla luciferase, luminescence (AID 1084). The note with it: higher = more signal, called active from +8 up or from −8 down.
Assay [9] in a line: binders of probe aFST on microarray, primary screen, stem cell growth factor project, biochemical, small-molecule microarray, fluorescence 635/667 (AID 1086).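 Note: score merges 667 nm fluorescence with signal-to-noise of each printed compound spot.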 The note with it: higher = more signal.
Assay [10] can be described thus: binders of probe aHhip on microarray, primary screen, stem cell growth factor project, biochemical, small-molecule microarray, fluorescence 635/667 (AID 1087).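 Note: score merges spot fluorescence at 667nm with spot signal to noise ratio.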 The note with it: higher = more signal.
For assay [11], the system named is PRMT1 (protein arginine N-methyltransferase 1). The assay can be described thus: PRMT1 binders on small-molecule microarrays, primary screen, biochemical, small-molecule microarray, 635 nm fluorescence (AID 1088).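 Note: binding of Prmt1 protein to compounds spotted on small-molecule microarray slides.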 The note with it: small-molecule microarray binding, higher = more signal.
Assay [12] is described as follows: yeast growth modulation, basal conditions, primary screen, YJM789 clinical isolate, OD600, 24 h (AID 1089).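 Note: growth of clinical yeast isolate S. cerevisiae YJM 789 seeded 1000 cells per well; test concentration not given here.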 The conditions noted are these: S. cerevisiae YJM789 growth, higher = more signal, called active from +8 up or from −8 down.
Assay [13] is described as follows: fission yeast growth modulation, primary screen, strain 972, OD600, 24 h, no modulator (AID 1090).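 Note: basal condition with compound alone and no growth modifier present; test concentration not given here.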 The note with it: S. pombe 972 growth, higher = more signal, called active from +8 up or from −8 down.
The nature of assay [14]: S. cerevisiae growth modulation with rapamycin, primary screen, strain BY4716, OD600, 96 h (AID 1091). Note: test concentration not given here. The note with it: higher = more signal, called active from +8 up or from −8 down.
Assay [15] deals with Torsin-1A-interacting protein 2 (Homo sapiens) (UniProt Q8NFQ8). The assay can be described thus: LULL1 binders on small-molecule microarray, primary screen, cell lysate, human LULL1 lysate, 635/667 nm fluorescence (AID 1092).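 Note: probe is lysate of COS7 cells overexpressing human LULL1; score merges per-feature 667 nm fluorescence with signal-to-noise.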 The note with it: hLULL1 lysate binding, 635 nm fluorescence, higher = more signal.
A short description of assay [16]: E. coli growth modulation, two-sided OD650, primary screen, E. coli filamentation project, strain DRC41, 24 h (AID 1093).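 Note: MC1000 strain lacking acrAB efflux and sulA so SOS filamentation is blocked; test concentration not given here.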 The conditions noted are these: OD650, 24 h, higher = more signal, called active from +8 up or from −8 down.
Assay [17] is described as follows: small-molecule microarray binders of probe aLefty2, primary screen, biochemical, biotinylated probe, 635/667 nm fluorescence (AID 1094).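 Note: score merges spot fluorescence near 667 nm with spot signal-to-noise ratio.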 The conditions noted are these: higher = more signal.
The test system of assay [18] is Noggin (protein binding on small-molecule microarray). The assay can be described thus: Noggin binders on small-molecule microarray, primary screen, biochemical, 635/667 nm fluorescence (AID 1095).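 Note: score merges 667 nm feature fluorescence with signal to noise over triplicate slides.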 The note with it: 635 nm fluorescence, higher = more signal.
The target of assay [19] is Neurogenic locus notch homolog protein 3 (Homo sapiens) (UniProt Q9UM47). The assay can be described thus: NOTCH3 binders on small-molecule microarray, primary screen, biochemical, 635/667 nm fluorescence (AID 1096). The note with it: NOTCH3 binding, 635 nm fluorescence, higher = more signal.
A short description of assay [20]: small-molecule microarray binders of probe aEGFR, primary screen, biochemical, biotinylated probe, 635/667 nm fluorescence (AID 1097).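 Note: probe is a biotinylated anti-EGFR antibody binding compounds printed on slides; score combines fluorescence near 667 nm and signal to noise of each spot.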 The conditions noted are these: higher = more signal.

The source made the active and inactive calls.

Sequence of Neurogenic locus notch homolog protein 2 (Homo sapiens) (Q04721 whole entry, looked up, canonical isoform): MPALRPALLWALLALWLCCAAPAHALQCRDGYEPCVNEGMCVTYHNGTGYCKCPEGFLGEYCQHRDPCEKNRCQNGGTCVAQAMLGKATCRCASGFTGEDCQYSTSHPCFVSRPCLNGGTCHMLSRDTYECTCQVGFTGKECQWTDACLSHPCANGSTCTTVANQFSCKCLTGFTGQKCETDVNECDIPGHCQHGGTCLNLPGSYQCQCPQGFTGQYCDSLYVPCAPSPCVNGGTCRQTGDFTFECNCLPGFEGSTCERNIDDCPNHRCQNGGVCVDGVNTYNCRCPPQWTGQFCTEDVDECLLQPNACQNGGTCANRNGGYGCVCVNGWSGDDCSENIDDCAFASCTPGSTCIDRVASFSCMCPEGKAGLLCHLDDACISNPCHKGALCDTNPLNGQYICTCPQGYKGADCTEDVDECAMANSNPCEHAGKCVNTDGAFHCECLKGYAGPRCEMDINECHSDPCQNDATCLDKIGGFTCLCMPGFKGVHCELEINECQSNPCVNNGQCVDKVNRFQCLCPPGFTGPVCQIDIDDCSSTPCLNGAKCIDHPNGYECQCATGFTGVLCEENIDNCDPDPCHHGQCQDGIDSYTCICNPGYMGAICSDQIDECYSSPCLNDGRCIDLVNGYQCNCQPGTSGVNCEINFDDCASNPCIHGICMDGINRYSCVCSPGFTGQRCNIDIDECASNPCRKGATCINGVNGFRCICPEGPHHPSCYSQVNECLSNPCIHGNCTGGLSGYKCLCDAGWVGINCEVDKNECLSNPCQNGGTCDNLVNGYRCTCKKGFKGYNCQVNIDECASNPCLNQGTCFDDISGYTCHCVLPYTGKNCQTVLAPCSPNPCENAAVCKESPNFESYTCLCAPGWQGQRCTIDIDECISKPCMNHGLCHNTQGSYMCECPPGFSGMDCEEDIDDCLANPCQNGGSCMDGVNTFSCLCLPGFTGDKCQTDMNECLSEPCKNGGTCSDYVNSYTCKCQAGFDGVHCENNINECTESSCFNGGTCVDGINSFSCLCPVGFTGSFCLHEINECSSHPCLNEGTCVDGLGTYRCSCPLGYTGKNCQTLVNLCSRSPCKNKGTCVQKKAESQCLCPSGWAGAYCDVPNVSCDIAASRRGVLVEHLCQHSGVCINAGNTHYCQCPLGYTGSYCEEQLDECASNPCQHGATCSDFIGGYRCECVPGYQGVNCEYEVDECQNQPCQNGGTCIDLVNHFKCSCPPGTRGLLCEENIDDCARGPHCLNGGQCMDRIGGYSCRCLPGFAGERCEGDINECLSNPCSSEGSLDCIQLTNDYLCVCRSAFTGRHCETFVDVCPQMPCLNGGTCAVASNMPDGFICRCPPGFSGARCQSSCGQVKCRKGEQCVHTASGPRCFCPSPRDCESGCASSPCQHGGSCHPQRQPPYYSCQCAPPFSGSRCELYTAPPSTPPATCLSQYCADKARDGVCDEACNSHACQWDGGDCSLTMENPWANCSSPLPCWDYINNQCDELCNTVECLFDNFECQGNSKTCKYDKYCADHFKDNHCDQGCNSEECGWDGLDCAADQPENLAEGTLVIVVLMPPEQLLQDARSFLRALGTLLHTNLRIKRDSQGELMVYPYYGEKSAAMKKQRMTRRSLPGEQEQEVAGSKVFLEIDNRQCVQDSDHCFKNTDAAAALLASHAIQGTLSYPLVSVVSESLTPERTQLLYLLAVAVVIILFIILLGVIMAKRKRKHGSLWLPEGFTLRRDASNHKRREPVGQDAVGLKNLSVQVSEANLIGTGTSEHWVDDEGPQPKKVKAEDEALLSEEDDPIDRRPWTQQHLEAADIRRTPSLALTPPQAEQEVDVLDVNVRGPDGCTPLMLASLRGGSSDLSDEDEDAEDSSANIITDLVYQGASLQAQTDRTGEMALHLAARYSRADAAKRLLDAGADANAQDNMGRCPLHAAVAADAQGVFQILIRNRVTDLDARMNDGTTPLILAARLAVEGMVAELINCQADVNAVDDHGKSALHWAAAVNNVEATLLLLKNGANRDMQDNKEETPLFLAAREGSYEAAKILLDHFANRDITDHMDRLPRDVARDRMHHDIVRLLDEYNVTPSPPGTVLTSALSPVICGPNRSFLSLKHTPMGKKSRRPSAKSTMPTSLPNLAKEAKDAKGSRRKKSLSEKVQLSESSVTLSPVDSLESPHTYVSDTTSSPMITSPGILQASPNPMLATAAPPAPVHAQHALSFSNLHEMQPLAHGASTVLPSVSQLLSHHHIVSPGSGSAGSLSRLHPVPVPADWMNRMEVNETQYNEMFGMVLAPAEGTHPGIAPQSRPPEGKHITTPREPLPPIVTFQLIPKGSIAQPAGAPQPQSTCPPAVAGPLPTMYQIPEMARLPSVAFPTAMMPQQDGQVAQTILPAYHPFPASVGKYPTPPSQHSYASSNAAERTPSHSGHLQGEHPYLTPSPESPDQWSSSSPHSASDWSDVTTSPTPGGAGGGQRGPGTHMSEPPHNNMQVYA
Sequence of Torsin-1A-interacting protein 2 (Homo sapiens) (Q8NFQ8 whole entry, looked up): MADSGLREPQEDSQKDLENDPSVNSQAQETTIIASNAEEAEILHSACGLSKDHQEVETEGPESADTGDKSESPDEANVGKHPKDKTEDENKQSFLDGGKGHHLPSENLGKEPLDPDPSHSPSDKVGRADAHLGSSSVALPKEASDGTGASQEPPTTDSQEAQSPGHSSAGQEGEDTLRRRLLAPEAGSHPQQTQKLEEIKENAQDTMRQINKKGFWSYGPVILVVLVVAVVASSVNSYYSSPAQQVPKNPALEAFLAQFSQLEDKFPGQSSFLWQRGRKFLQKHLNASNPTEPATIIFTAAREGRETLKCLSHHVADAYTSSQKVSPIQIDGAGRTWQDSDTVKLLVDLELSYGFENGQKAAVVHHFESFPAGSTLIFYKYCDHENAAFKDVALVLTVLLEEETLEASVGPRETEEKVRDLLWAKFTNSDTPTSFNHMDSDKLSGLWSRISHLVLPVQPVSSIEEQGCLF
Sequence of Pro-neuregulin-1, membrane-bound isoform (Homo sapiens) (Q02297 whole entry, looked up, the tested form may be a part, canonical isoform): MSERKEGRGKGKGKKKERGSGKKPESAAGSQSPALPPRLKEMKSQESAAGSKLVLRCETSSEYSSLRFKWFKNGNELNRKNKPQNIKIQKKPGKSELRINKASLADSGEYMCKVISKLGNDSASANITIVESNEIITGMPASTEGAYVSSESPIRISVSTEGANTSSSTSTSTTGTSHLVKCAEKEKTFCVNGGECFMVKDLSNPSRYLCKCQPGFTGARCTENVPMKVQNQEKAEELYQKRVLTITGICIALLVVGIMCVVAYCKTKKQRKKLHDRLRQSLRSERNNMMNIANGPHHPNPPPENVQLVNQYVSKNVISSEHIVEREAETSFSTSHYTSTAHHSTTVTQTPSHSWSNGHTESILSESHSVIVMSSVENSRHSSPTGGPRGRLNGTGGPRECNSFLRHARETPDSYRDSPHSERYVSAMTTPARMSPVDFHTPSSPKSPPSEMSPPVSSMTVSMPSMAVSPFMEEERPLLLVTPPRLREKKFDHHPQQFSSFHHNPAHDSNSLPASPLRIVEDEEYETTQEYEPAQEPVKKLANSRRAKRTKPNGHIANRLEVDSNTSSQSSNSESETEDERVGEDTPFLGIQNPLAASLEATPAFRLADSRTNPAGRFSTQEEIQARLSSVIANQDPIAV

For the molecule `COCCOC(=O)N1C(=O)[C@@]2(c3cc(C#CCCO)ccc31)[C@H](c1ccc(OCCO)cc1)N1[C@H](c3ccccc3)[C@H](c3ccccc3)OC(=O)[C@H]1[C@@H]2C(=O)N1CCc2cc(OC)c(OC)cc2C1`, the composite z-score in [1] was -0.392; in assay [2] it was 0.444; in [3], -0.0732; in [4] it was 0.375; in assay [5] it was 0.921; in assay [6], 0.635. Besides, the composite z-score in assay [7] was 1.25; in assay [9], 0.159; in [10], -0.0618; in assay [11], 1.55; in assay [15], 2.48; in [17] it was 0.022. Further, the results for the composite z-score in [18], in [19] and in assay [20] were 1.05, 1.13 and 0.0365, respectively. Besides, the z-score was -0.355 (inactive) in assay [8]; 2.59 (inactive) in assay [12]; 1.28 (inactive) in assay [13]; 4.19 (inactive) in [14]; 0.37 (inactive) in assay [16].
`COC(=O)[C@@]1(Cc2ccc(F)cc2)[C@H]2c3cc(C(=O)N(C)C)n(Cc4ccc(C)c(F)c4F)c3C[C@H]2CN1C(=O)c1ccccc1`: the composite z-score in assay [1] amounted to 0.896; in assay [2], 0.0685; in assay [3] it was 0.0697; in assay [4], 0.795; in [5], 1.62; in [6], 1.71. Besides, the composite z-score in assay [7] was 1.36; in assay [9] it was 0.758; in [10] it was 0.177; in assay [11] it was -0.495; in assay [15] it was 3.18; in [17], 0.439. In addition, the composite z-score in assay [18] was -0.724; in assay [19], 0.876; in assay [20], 0.856. Moreover, the z-score in assay [8] was 0.55 (inactive); in assay [12], 0.28 (inactive); in assay [13], 1.18 (inactive); in assay [14] it was 0.934 (inactive); in assay [16] it was 0.583 (inactive).
Take `O=C1O[C@@H](c2ccccc2)[C@@H](c2ccccc2)N2[C@@H](c3ccc(O)cc3)[C@]3(C(=O)Nc4ccc(C#CC5(O)CCCCCC5)cc43)[C@@H](C(=O)N3CCN(c4ncccn4)CC3)[C@H]12`: the composite z-score was -0.381 in assay [1]; 0.0262 in assay [2]; 0.0011 in assay [3]; 0.349 in [4]; 0.609 in assay [5]; 1.6 in assay [6]. In addition, the composite z-score is 1.22 in [7]; 0.204 in [9]; -0.0994 in [10]; 1.34 in [11]; 2.75 in [15]; -0.114 in assay [17]. The composite z-score in assay [18] was 0.864; in assay [19], 0.886; in assay [20], -0.0399. The z-score in assay [8] is -0.0311 (inactive); in assay [12], 0.979 (inactive); in assay [13], 0.37 (inactive); in assay [14], 0.924 (inactive); in assay [16], 1.52 (inactive).
Consider `COCCCNC(=O)[C@]1(Cc2ccccc2)N=C(c2ccc(OCCCO)cc2)O[C@@H]1c1ccccc1N=[N+]=[N-]`, for which the composite z-score amounted to 0.29 in [1]; 1.54 in [2]; 0.12 in assay [3]; 0.632 in assay [4]; 1.02 in assay [5]; 0.725 in assay [6]. Further, the composite z-score in assay [7] was 1.2; in assay [9] it was 1.47; in assay [10], -0.0994; in assay [11], 1.56; in assay [15], 3.16; in assay [17] it was -0.02. The composite z-score in assay [18] was 1.67; in assay [19], 1.15; in assay [20] it was -0.0238. Moreover, the z-score is -0.309 (inactive) in assay [8]; -0.499 (inactive) in assay [12]; -0.357 (inactive) in [13]; 1.37 (inactive) in assay [14]; 0.49 (inactive) in assay [16].
Turning to `CC(C)CN1C(=O)[C@@]2(Cc3ccccc31)c1ccccc1C(=O)N(Cc1ccccc1)[C@H]2c1ccc(CO)cc1`, the composite z-score is 0.849 in assay [1]; -0.675 in assay [2]; -0.148 in [3]; -0.0466 in [4]; -0.713 in assay [5]; -0.544 in assay [6]. The composite z-score is -0.152 in assay [7]; -0.759 in [9]; -0.261 in assay [10]; -0.594 in assay [11]; 0.771 in [15]; -0.131 in assay [17]. Also, the composite z-score is -0.34 in [18], -0.395 in assay [19] and -0.348 in assay [20]. Moreover, the z-score was -0.314 (inactive) in assay [8]; -0.0832 (inactive) in assay [12]; -0.519 (inactive) in assay [13]; -1.46 (inactive) in [14]; -0.336 (inactive) in assay [16].

These data come from PubChem BioAssay.
